Molecules are shown by their SMILES. Where “and” joins values, the source holds several entries; their conditions need not be identical. Identical values can stand only once. Inconclusive results are not listed. More than one record can exist for a structure, and the calls need not agree. Calls of active or inactive are those of the source. Unless noted, calls come from the whole dose curve; as a rule, active = well fitted curve in the direction sought with a large enough effect in the repeat runs; inconclusive = weak or mixed curves; inactive = no such curve, though single readings can be large; an effect the other way counts as inactive or inconclusive.

Assay [1] is described as follows: qHTS assay to identify aromatase inhibitors - cell viability counter screen (AID 743084).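 Note: cells stimulated with testosterone during compound exposure; nearly all actives have a fitted effect of over 55% in size.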 Note: potency is the fitted concentration of half-maximal effect.
Assay [2] addresses Aryl hydrocarbon receptor (Homo sapiens) (UniProt P35869). The assay can be described thus: qHTS assay to identify small molecule that activate the aryl hydrocarbon receptor (AhR) signaling pathway (AID 743085).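 For activation: HG2L7.5c1 human HepG2 liver cells with stably integrated DRE-driven firefly reporter; series mostly up to about 70 µM.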 Note: nearly all actives have a fitted effect of over 15% in size. Note: potency is the fitted concentration of half-maximal effect. The essentials: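 A multiplexed format paired cell viability (CellTiter-Fluor fluorescence) with AhR-dependent luciferase output (ONE-Glo luminescence) in the same wells of HepG2 DRE-luc cells after 24 h compound exposure at 37C.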

Assay [3] in a line: qHTS assay to identify small molecule that activate the aryl hydrocarbon receptor (AhR) signaling pathway - cell viability counter screen (AID 743086).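 Note: HepG2 liver cells carrying the AhR DRE luciferase reporter; series mostly up to about 70 µM; nearly all actives have a fitted effect of over 45% in size.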 The essentials: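 HepG2-AhR-luc (HG2L7.5c1) cells, 4000/well, treated 24 h at 37 C with compound; viability measured as CellTiter-Fluor fluorescence after 30 min in the same wells as the luciferase read.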
The target in assay [4] is Peroxisome proliferator-activated receptor gamma (Homo sapiens) (UniProt P37231). The assay can be described thus: qHTS assay to identify small molecule agonists of the peroxisome proliferator-activated receptor gamma (PPARg) signaling pathway (AID 743094; active = well fitted activation curve with a large enough effect in the signal ratio in the repeat runs, not every such curve was filed as active; the % refers to the signal ratio; note: potency is the fitted concentration of half-maximal effect). Put shortly: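 Following 5 h plating at 37C, PPARg-bla HEK293H cells receive compound or DMSO for 17 h; fluorescence intensity is recorded after LiveBLAzer B/G loading for 1 h at room temperature.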

Assay [5] shares this target. Briefly: qHTS assay to identify small molecule antagonists of the peroxisome proliferator-activated receptor gamma (PPARg) signaling pathway (AID 743191; calls by dose curve; note: series mostly up to about 63 µM; nearly all actives have a fitted effect of over 30% in size). Put shortly:
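GeneBLAzer PPARg UAS-bla HEK293H cells, 5 h post-plating, exposed to compounds 17 h at 37C. LiveBLAzer B/G FRET substrate added for 1 h at room temperature; beta-lactamase reporter read by fluorescence intensity.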

The nature of assay [6]: qHTS assay to identify small molecule antagonists of the peroxisome proliferator-activated receptor gamma (PPARg) signaling pathway - cell viability counter screen (AID 743194). Note: nearly all actives have a fitted effect of over 55% in size. Note: potency is the fitted concentration of half-maximal effect. The settings on record: Potency: co-treated with 50 nM rosiglitazone unless noted. Put shortly: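 Cytotoxicity counter screen in PPARg-bla HEK293H cells, same wells as reporter assay. Compounds plus 50 nM rosiglitazone (final) for 17 h at 37 C, then viability read by CellTiter-Glo luminescence.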

Assay [7] in a line: qHTS assay for small molecule agonists of the antioxidant response element (ARE) signaling pathway (AID 743202; active = well fitted activation curve with a large enough effect in the signal ratio in the repeat runs, not every such curve was filed as active; the % refers to the signal ratio; note: potency is the fitted concentration of half-maximal effect). The essentials: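 Agonist mode reporter screen: HepG2 cells with ARE-controlled beta-lactamase are incubated with test compounds for 16 h at 37 C, and beta-lactamase activity is measured as fluorescence of cleaved B/G FRET substrate.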
Assay [8] can be described thus: qHTS assay for small molecule agonists of the antioxidant response element (ARE) signaling pathway - cell viability counter screen (AID 743203; calls by dose curve; note: nearly all actives have a fitted effect of over 55% in size; note: potency is the fitted concentration of half-maximal effect). The essentials:
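Compounds in DMSO were pinned onto ARE-bla HepG2 cells plated 5 hrs earlier at 2,000 cells/well. Sixteen hours later at 37C/5% CO2, CellTiter-Glo was added and luminescence measured after 30 min at room temperature.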

Assay [9] is described as follows: qHTS assay for small molecule activators of the heat shock response signaling pathway - cell viability counter screen (AID 743209). Note: nearly all actives have a fitted effect of over 50% in size. Note: potency is the fitted concentration of half-maximal effect. The essentials:
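Counter screen for cytotoxicity in HeLa HSE-bla reporter cells. Treatment was 5 h at 37 C; viability was detected by luminescent ATP assay (CellTiter-Glo) in the same wells as the beta-lactamase read.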

Assay [10] in a line: qHTS assay for small molecule activators of the heat shock response signaling pathway (AID 743210; active = well fitted activation curve with a large enough effect in the signal ratio in the repeat runs, with a control signal flat, not every such curve was filed as active; the % refers to the signal ratio;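 note: HeLa cells with beta-lactamase reporter driven by heat shock elements; series mostly up to about 63 µM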). Put shortly:
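Quantitative high-throughput format using an engineered HeLa line in which heat shock response elements drive beta-lactamase; after 5 h with compound, cells received a B/G FRET substrate and fluorescence was read.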

Chain of Aryl hydrocarbon receptor (Homo sapiens) (P35869 whole entry, looked up): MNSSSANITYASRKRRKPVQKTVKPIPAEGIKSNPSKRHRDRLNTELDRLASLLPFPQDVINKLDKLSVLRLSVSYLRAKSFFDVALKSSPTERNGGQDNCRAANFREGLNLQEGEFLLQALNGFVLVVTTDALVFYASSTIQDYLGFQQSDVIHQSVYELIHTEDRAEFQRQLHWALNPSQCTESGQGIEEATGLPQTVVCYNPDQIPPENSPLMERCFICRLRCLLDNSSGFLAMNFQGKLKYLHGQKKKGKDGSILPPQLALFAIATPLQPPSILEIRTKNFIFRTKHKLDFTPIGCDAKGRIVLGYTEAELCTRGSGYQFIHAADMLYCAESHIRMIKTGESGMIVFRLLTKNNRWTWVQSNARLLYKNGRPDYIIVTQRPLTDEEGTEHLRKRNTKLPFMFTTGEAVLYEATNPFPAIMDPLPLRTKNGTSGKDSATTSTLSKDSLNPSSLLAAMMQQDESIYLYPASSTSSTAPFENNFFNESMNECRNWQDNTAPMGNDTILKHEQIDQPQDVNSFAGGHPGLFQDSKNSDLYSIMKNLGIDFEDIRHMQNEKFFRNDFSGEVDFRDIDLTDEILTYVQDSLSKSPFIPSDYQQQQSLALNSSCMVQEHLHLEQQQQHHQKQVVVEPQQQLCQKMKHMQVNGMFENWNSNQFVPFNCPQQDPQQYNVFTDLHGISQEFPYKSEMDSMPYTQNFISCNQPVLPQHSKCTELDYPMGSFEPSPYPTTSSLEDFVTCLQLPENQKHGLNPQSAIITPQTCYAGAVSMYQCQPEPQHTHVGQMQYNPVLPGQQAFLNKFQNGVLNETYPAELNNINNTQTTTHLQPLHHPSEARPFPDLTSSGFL
Chain of Peroxisome proliferator-activated receptor gamma (Homo sapiens) (P37231 whole entry, looked up): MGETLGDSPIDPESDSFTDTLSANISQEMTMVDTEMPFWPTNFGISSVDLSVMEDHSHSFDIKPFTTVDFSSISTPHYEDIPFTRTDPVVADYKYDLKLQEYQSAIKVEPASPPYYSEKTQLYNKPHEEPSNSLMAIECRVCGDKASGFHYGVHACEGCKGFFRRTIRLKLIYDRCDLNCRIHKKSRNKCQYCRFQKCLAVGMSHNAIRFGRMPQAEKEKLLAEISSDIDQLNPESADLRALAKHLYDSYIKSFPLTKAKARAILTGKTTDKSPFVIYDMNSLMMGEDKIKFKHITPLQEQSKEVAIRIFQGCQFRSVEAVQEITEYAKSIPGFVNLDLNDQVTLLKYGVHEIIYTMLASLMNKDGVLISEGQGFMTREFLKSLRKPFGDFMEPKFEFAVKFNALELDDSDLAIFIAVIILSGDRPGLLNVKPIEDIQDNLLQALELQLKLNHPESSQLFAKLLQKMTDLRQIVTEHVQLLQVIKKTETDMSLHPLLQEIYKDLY

Turning to `CCC(CC)Nc1c([N+](=O)[O-])cc(C)c(C)c1[N+](=O)[O-]`, the Potency entry in [1], in [2], in assay [3], in assay [4], in [5] and in [6] was “inactive” throughout. Also, the Potency entry in assay [7], in [8], in assay [9] and in assay [10] was “inactive” throughout.
In the case of `CCOP(=S)(OCC)O/N=C(\C#N)c1ccccc1`, the Potency result in assay [1], in assay [3], in assay [4], in assay [5], in assay [6] and in assay [8] was “inactive” throughout. Moreover, the Potency entry in [9] and in [10] was “inactive” each time. Moreover, the Potency in [2] was 10.6 µM (active) and 21.7 µM (active).
As to `COP(=O)(OC)OC`, the Potency entry in assay [1], in [2], in assay [3], in assay [4], in assay [6] and in assay [8] was “inactive” each time. The Potency result in assay [9] and in assay [10] was “inactive” in each case.
For the compound `CCCCCc1cc(O)cc(O)c1`, the Potency entry in [1], in assay [3], in assay [4], in assay [6], in assay [8] and in assay [9] was “inactive” throughout. Besides, the Potency result in assay [10] was “inactive”. The Potency was 61.4 µM (active) in assay [2]; 48.8 µM (active) and 48.6 µM (active) in assay [7].
Take `ClC1C(Cl)C(Cl)C(Cl)C(Cl)C1Cl` (centres undefined): the Potency result in [1], in [2], in assay [3], in [4], in assay [6] and in assay [8] was “inactive” throughout. Besides, the Potency result in assay [9] and in assay [10] was “inactive” throughout.
On to `Nn1cnnc1`, for which the Potency result in assay [1], in assay [2], in [3], in [4], in assay [6] and in assay [8] was “inactive” in each case. Also, the Potency entry in assay [9] and in [10] was “inactive” in each case.
In the case of `CC(C)Oc1cc(-n2nc(C(C)(C)C)oc2=O)c(Cl)cc1Cl`, the Potency in assay [1] is 27.3 µM (active); in [8], “inactive and 34.4 µM (active)”. For the same compound, the Potency entry in assay [2], in [3], in assay [4], in assay [6] and in assay [9] was “inactive” throughout.
For `CCCCCCOC(=O)c1ccccc1C(=O)OCCCCCC`, the Potency result in [1], in assay [2], in [3], in assay [4], in assay [6] and in assay [7] was “inactive” in each case. The Potency result in [8], in assay [9] and in assay [10] was “inactive” each time.
In the case of `COP(=S)(OC)Oc1ccc([N+](=O)[O-])cc1`, the Potency result in assay [1], in [2], in [3], in assay [4], in [6] and in assay [8] was “inactive” each time. The Potency entry in [9] and in assay [10] was “inactive” throughout.
`O=C(NC(=O)c1c(F)cccc1F)Nc1ccc(Cl)cc1`: the Potency result in assay [1], in [3], in [4], in [6], in [8] and in assay [9] was “inactive” in each case. Also, the Potency result in assay [10] was “inactive”. Further, in assay [2], the Potency is 97.1 nM (active) and 611 nM (active).
Regarding `Nc1ccc(Cl)c(Cl)c1`, the Potency entry in assay [1], in [3], in assay [4], in [6], in [7] and in assay [8] was “inactive” throughout. In addition, the Potency entry in assay [9] and in assay [10] was “inactive” in each case. Further, the Potency in assay [2] was 55.7 µM (active) and 61.1 µM (active).
As to `Cc1ccccc1[N+](=O)[O-]`, the Potency entry in assay [1], in [2], in assay [3], in [4], in assay [6] and in assay [7] was “inactive” in each case. Moreover, the Potency entry in assay [8] and in [9] was “inactive” each time.
`CCCCC(CC)COC(=O)Cl` (centres undefined): the Potency result in [1], in assay [2], in [3], in assay [4], in [6] and in [7] was “inactive” throughout. The Potency result in assay [8], in [9] and in [10] was “inactive” throughout.
As to `c1ccc(-c2cccc(-c3ccccc3)c2)cc1`, the Potency entry in assay [1], in assay [3], in assay [4], in assay [6], in [8] and in [9] was “inactive” throughout. The Potency entry in assay [10] was “inactive”. In assay [2], the Potency result was “inactive and 61.1 µM (active)”.
With `CCN(N=O)C(N)=O`, the Potency entry in [1], in [2], in assay [3], in [4], in [6] and in [7] was “inactive” throughout. Moreover, the Potency result in assay [8], in assay [9] and in assay [10] was “inactive” in each case.
Regarding `CCCCC(CC)COC(=O)c1ccc(C(=O)OCC(CC)CCCC)c(C(=O)OCC(CC)CCCC)c1` (centres undefined), the Potency entry in assay [1], in assay [2], in assay [3], in assay [4], in assay [5] and in assay [6] was “inactive” in each case. Moreover, the Potency result in assay [7], in assay [8], in assay [9] and in [10] was “inactive” throughout.
Take `O=C(Nc1ccc(Br)cc1)c1cc(Br)cc(Br)c1O`: the Potency result in assay [1], in [3] and in assay [4] was “inactive” in each case. Also, the Potency in assay [2] was 5.31 µM (active) and 3.42 µM (active) and 3.06 µM (active); in assay [6], 488 nM (active) and 245 nM (active) and 3.76 µM (active); in [8], 34.2 µM (active) and 9.69 µM (active) and 13.3 µM (active).
With `CCN(CC)N=O`, the Potency entry in [1], in [2], in assay [3], in assay [4], in assay [6] and in assay [8] was “inactive” each time. In addition, the Potency result in assay [9] and in assay [10] was “inactive” each time.
On to `CCC(=O)O[C@H]1CC[C@H]2[C@@H]3CCC4=CC(=O)CC[C@]4(C)[C@H]3CC[C@]12C`, for which the Potency result in assay [1], in assay [2], in [3], in assay [4] and in assay [10] was “inactive” throughout. The Potency in assay [6] is 49 µM [setting not given] (active) and inactive; in assay [8], 68.6 µM (active) and inactive; in assay [9] it was 54.9 µM (active) and inactive.
As to `CCC(C)(C)c1ccc(O)cc1`, the Potency entry in assay [1], in [2], in assay [3], in assay [4], in assay [5] and in assay [6] was “inactive” each time. Also, the Potency entry in assay [7], in assay [8], in assay [9] and in assay [10] was “inactive” each time.
On to `Cc1cc(Cl)ccc1OCCCC(=O)O`, for which the Potency result in [1], in assay [2], in assay [3], in assay [4], in assay [6] and in assay [7] was “inactive” in each case. The Potency entry in assay [8], in assay [9] and in [10] was “inactive” each time.
Consider `CC(C)C(=O)OCC(C)(C)C(OC(=O)C(C)C)C(C)C` (centres undefined), for which the Potency result in assay [1], in [2], in assay [3], in assay [4], in assay [5] and in [8] was “inactive” throughout. Further, the Potency entry in [10] is “inactive”. In addition, the Potency was 35 µM [setting not given] (active) in [6]; 24.8 µM (active) and inactive in assay [9].
Turning to `CCCCCCCCOC(=O)c1ccccc1C(=O)OCCCCCCCC`, the Potency result in assay [1], in [2], in assay [3], in [5], in assay [6] and in assay [8] was “inactive” in each case. Further, the Potency entry in [9] and in assay [10] was “inactive” in each case. For the same compound, the Potency result in assay [4] is “inactive and 54.8 µM (active)”.
`CCN(CC)C(=O)SCc1ccc(Cl)cc1`: the Potency result in assay [1], in assay [2], in [3], in [4], in [6] and in [8] was “inactive” each time. Moreover, the Potency result in assay [9] and in [10] was “inactive” throughout.

(Values after PubChem BioAssay (Tox21).)
